Screening data as filed in PubChem BioAssay.
ELG1 repair inh – qHTS screen for small molecules that inhibit ELG1-dependent DNA repair in human embryonic kidney (HEK293T) cells expressing luciferase-tagged ELG1; 330,000 tested, 2.3% active; AID 504467, 2011; Potency, µM (top dose mostly 46.1 µM), usual class: inhibitors; HEK293T ELG1-luciferase reporter, luminescence, 16 h; DNA damage induced by 5-fluorouridine; note: nearly all actives have a fitted effect of over 55% in size
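Luminescence from the luciferase reporter, measured 30 min after ONE-Glo reagent at room temperature, was the read-out. Beforehand, 2,000 cells per well were exposed for 16 hr at 37 °C to 5-fluorouridine together with compound or vehicle.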
HT1080-NT tox – qHTS for induction of synthetic lethality in tumor cells producing 2HG: qHTS for the HT-1080-NT fibrosarcoma cell line | HT-1080-NT fibrosarcoma viability, CellTiter-Glo ATP luminescence, 48 h | 360,000 tested, 1.6% active | Potency, µM (series often up to 46.1 µM), hits mostly cytotoxic;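 note: NT is the 2HG producing partner of a matched IDH1 knockdown line; nearly all actives have a fitted effect of over 55% in size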
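Toxicity toward the 2HG-producing NT line was scored as %Activity, normalised to DMSO and no-cell wells, from CellTiter-Glo luminescence after 48 hours' treatment.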
TDP1 cell CPT – qHTS for Inhibitors of human tyrosyl-DNA phosphodiesterase 1 (TDP1): qHTS in cells in presence of CPT; chicken DT40 Tdp1-/-;hTDP1 cells + 20 nM CPT, ATP luminescence, 48 h; Potency, µM (highest dose often 46.2 µM), usual class: inhibitors; 420,000 tested, 12% active; AID 686979, 2013; note: nearly all actives have a fitted effect of over 55% in size
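Cell growth measured by CellTiter-Glo luminescence after a minimum 48 h, 37 C compound exposure with 20 nM CPT in Tdp1-knockout DT40 cells stably expressing hTDP1, seeded 400/well; qHTS titration format.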
DT40 TDP1 no CPT – qHTS for Inhibitors of human tyrosyl-DNA phosphodiesterase 1 (TDP1): qHTS in cells in absence of CPT. DT40 Tdp1-/- hTDP1 cells, no CPT, ATP luminescence, 48 h. Potency, µM (series often up to 46.2 µM), actives largely listed as inhibitors. 420,000 tested, 15% active; note: nearly all actives have a fitted effect of over 55% in size
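Compound effects on proliferation are scored in DT40 Tdp1-/-;hTDP1 cells in the absence of CPT. ATP levels (CellTiter-Glo luminescence) are recorded after a ≥48 hr, 37 °C incubation.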
HT1080 IDH1KD tx – qHTS for induction of synthetic lethality in tumor cells producing 2HG: qHTS for the HT-1080-IDH1KD cell line; 360,000 tested, 2% active; HT-1080 IDH1 knockdown viability, ATP luminescence, 48 h; Potency, µM (titrated, usually from 46.1 µM), actives largely listed as cytotoxic
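IDH1KD HT-1080 cells, 750/well, RPMI + 5% FBS; compound pinned after 2 h settling; 48 h, 37 °C; CellTiter-Glo luminescence; % activity normalised to DMSO and no-cell wells; curves fitted, classed by r2 and efficacy.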
IL1B secr inh – qHTS for Inhibitors of Inflammasome Signaling: IL-1-beta AlphaLISA Primary Screen; THP-1 LPS/ATP IL-1B secretion, AlphaLISA, 16 h; active compounds read low; activity change, % at 57.5 µM; 360,000 tested, 4.7% active; AID 743279, 2014; in the data active = activity change below about -50%; inconclusive = mostly about -30% to -49%
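Secreted IL-1B measured by AlphaLISA bead assay after 16 h compound exposure of THP-1 cells; compounds (final up to 57.5 uM) added 1 h before LPS (250 ng/mL) and ATP (1.25 mM) stimulation; lower signal means less secretion.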
Numbers stand for hits; . = inactive; ? = inconclusive; / = no result given; [ ] = dose if it differs, or a comment. Sampled rows, rich in hits. Any-hit rate of the full collection: about 19%. Unless noted, calls come from the whole dose curve; as a rule, active = well fitted curve in the direction sought with a large enough effect; inconclusive = small, poorly fitted or top-dose-only effect, or another doubt; inactive = no such curve, though single readings can be large; an effect the other way counts as inactive or inconclusive.

SMILES | ELG1 repair inh | HT1080-NT tox | TDP1 cell CPT | DT40 TDP1 no CPT | HT1080 IDH1KD tx | IL1B secr inh
CCN(CC)S(=O)(=O)c1ccc(OC)c(NC(=O)CSCc2c(C)noc2C)c1 | . | . | ? | 23µM | . | .
COC(=O)c1sc2nc(C)cc(C)c2c1N | ? | . | . | . | . | .
Cc1cccc(C(=O)NC2=NC(c3ccc(Cl)cc3)CC(=O)N2)c1 (stereo not given) | / | / | . | . | / | /
O=C1c2ccccc2C(=O)N1CCC#C/C=C1\c2ccccc2C(=O)N1c1ccccc1 | / | . | ? | 21µM | . | .
O=[N+]([O-])c1ccc(NCc2ccc(Cl)cc2)nc1 | ? | . | . | . | . | -77.7
O=C(Nc1nc2ccccc2[nH]1)c1ccc(F)cc1 | ? | .[9.24 µM] | . | ? | ? | .
CC1=C(C(=O)N2CCOCC2)CC(CC(=O)NC2CC2)C(=O)N1Cc1ccc(C(C)(C)C)cc1 (stereo not given) | / | . | . | . | . | .
Cc1ccc(CNC(=O)c2cnn3c(C)c(Cc4c(F)cccc4Cl)c(C)nc23)cc1 | / | / | 15µM | ? | / | /
CCCNC(=O)c1ccc2c(c1)ncn2-c1ccccc1OC | ? | . | . | ? | . | .
COc1ccc(/C=N\NC(=O)c2ccc(-c3ccccc3)cc2)cc1COC(C)=O | . | . | ? | ? | . | .
CC1(C(=O)Nc2ccc3c(c2)OCO3)Cc2c(-c3cccc(C(F)(F)F)c3)ccnc2O1 (stereo not given) | / | ? | 4.11µM | 3.66µM | 11.6µM | .
COc1ccc(-c2csc(NC(=O)COC(=O)c3ccco3)n2)cc1 | ? | . | 23µM | ? | . | .
COc1ccc(C2CC(=O)c3c(C)nc(N4CCN(Cc5ccccc5)CC4)nc3C2)cc1OC (stereo not given) | ? | . | 12µM | 13µM | . | .
CN(CCC#N)C(=O)COC(=O)c1c2c(nc3ccccc13)/C(=C\c1ccco1)CC2 | / | . | 21µM | 13µM | . | -63
Cc1n[nH]c(C)c1CCN(C)Cc1cn(C)nc1-c1ccccc1F | . | . | . | . | . | .
CCCn1cc(S(=O)(=O)c2ccc(OC)cc2)c(=O)c2cc(F)c(N3CCCC(C)C3)cc21 (stereo not given) | / | / | ? | 18µM | / | /
O=C(CCNS(=O)(=O)c1ccccc1)NNC(=O)c1cccc(Cl)c1 | . | .[9.24 µM] | . | . | . | .
Nc1ccc(C(=O)N(CCO)CCO)cc1 | . | . | . | . | . | .
Cc1cccc(N2CCN(C(=O)c3cc4c(=O)n(C)c5ccccc5c4n3C)CC2)c1C | . | . | ? | 16µM | . | .
CC(C)c1cccc(-c2ccc3c(c2)S(=O)(=O)c2cccc(C(=O)NCc4ccccc4)c2C3=O)c1 | ? | . | ? | 23.1µM | . | .
Nc1c(C(=O)NCc2ccco2)c2nc3ccccc3nc2n1CCc1ccccc1 | ? | ? | ? | ? | . | -57
CCN(Cc1ccccc1)Cc1c(O)ccc2c(=O)c(-c3ccc(Cl)cc3)coc12 | / | / | ? | 21µM | / | /
Cc1ccccc1-n1cnc2cc(NCc3cccs3)ccc21 | . | . | ? | 23µM | ? | .
COc1ccc(/C=C/c2c([N+](=O)[O-])c(=O)n(C)c(=O)n2C)cc1OC | . | . | . | . | . | .
Cn1c(=O)c2ccccc2n(Cc2ccccc2Cl)c1=O | . | . | ? | . | . | .
SMILES | ELG1 repair inh | HT1080-NT tox | TDP1 cell CPT | DT40 TDP1 no CPT | HT1080 IDH1KD tx | IL1B secr inh
CCOC(=O)c1ccccc1Nc1cc(C)nc2nc(-c3ccco3)nn12 | / | / | ? | 16µM | / | /
O=C(NCCCn1ccnc1)C(=O)NCC(c1cccnc1)N1CCN(c2ccc(F)cc2)CC1 (stereo not given) | . | . | ? | ? | . | .
C=C(C)n1c(=O)n(Cc2ccccc2C)c2ccccc21 | . | . | . | . | . | .
Cc1nnsc1-c1c(C(=O)Oc2ccccc2)c(C)nn1-c1ccccc1 | . | . | . | ? | . | .
CCOC(=O)[C@H]1[C@H]2COc3ccc(OC)cc3[C@@H]2N2C(=O)c3ccccc3NC(=O)[C@@]12C | . | . | . | . | . | .
CCOC(=O)Cc1csc(NC(=O)COc2ccc(C)cc2)n1 | . | . | ? | ? | . | .
COC(=O)c1sc2nc(-c3ccccc3)nc(N3CCN(C)CC3)c2c1C | ? | . | ? | 26µM | . | .
CCc1ccc(OCC(O)Cn2c(N3CCCCC3)nc3c2c(=O)[nH]c(=O)n3C)cc1 (stereo not given) | . | . | ? | ? | . | .
NC(=S)N/N=C/c1ccccc1OC(=O)/C=C/c1ccccc1 | . | . | 5.17µM | 0.517µM | . | ?
Cc1ccccc1C(=O)OCC(=O)NCC1COc2ccccc2O1 (stereo not given) | . | . | ? | 18µM | . | .
CC(=O)Nc1nc(-c2cccc3ccccc23)cs1 | ? | . | 14.6µM | ? | . | .
CCN(CC)Cc1ccc(OC)c(Cl)c1 | . | . | . | . | . | .
O=C(N/N=C/c1cccn1-c1ccccc1)c1ccncc1 | . | . | . | . | . | .
CCC(=O)NCCNc1ccc([N+](=O)[O-])cn1 | . | / | / | / | / | /
CCCCN(C(=O)c1ccccc1Br)C(c1ccc(OC)cc1)c1nc2ccccc2[nH]1 (stereo not given) | / | ? | 16.4µM | ? | ? | .
Clc1nc(NCC2CCCO2)c2[nH]cnc2n1 (stereo not given) | / | / | . | . | / | /
O=C(CSc1nnc(-c2ccco2)n1-c1ccccc1Cl)Nc1cccc(C(=O)O)c1 | . | . | . | . | . | .
O=C(Cn1sc2ccccc2c1=O)Nc1ccc(Br)cc1 | / | ? | 2.3µM | 2.3µM | ? | -98
Cc1ccc(C(=O)c2ccccc2C(=O)OCC(=O)Nc2cccc([N+](=O)[O-])c2)cc1 | ? | . | 18µM | ? | . | .
COC(=O)C(NC(=O)c1ccccc1)C(C)(C)SCc1ccccc1 (stereo not given) | / | . | ? | 18.4µM | . | .
O=C(c1ccco1)N1CCN(c2ncnc3scc(-c4ccc(F)cc4)c23)CC1 | . | ? | ? | ? | ? | .
Cc1ccc(Cl)cc1NC(=O)c1ccccc1OCC(=O)Nc1ccc(Cl)cc1 | . | ? | ? | 5.8µM | . | .
CCc1ccc(S(=O)(=O)NCCc2csc(-c3ccccc3)n2)s1 | . | ? | ? | 23µM | .[9.24 µM] | .
COCC(=O)N1CCC[C@@]2(CCN(Cc3nccs3)C2)C1 | / | / | . | . | / | /
Cc1ccc(C2(C)NC(=O)N(CC(=O)Nc3ccc4c(c3)CCC4)C2=O)cc1 (stereo not given) | . | .[9.24 µM] | ? | . | . | .
Cc1csc(NC(=O)CCc2c(C)nc3cc(-c4cccc(F)c4)nn3c2C)n1 | ? | . | 16µM | 21µM | . | .
